CRFBP-R2 agonist = agonists of CRF-BP/CRF-R2 complex, primary screen, cell-based, HEK293, calcium dye fluorescence, uHTS | CRF-binding protein / CRF receptor 2 complex (human) | calcium dye fluorescence (FLIPR); percent of saturating CRF peptide response | activation, % at 13.2 µM | actives 0.46% (n = 350,000) | AID 588473, 2011;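 active = activation of at least 50%, plus an integration ratio under a set limit after plate pattern correction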
ANO1 activ = TMEM16A chloride channel activators or potentiators, primary screen, cell-based, HTS | Anoctamin-1 (Mus musculus), Q8BHY3 | HEK293 TMEM16A/YFP-H148Q/I152L, iodide quench fluorescence; stronger effect = lower value | B-score at 10 µM | actives 0.3% (n = 340,000);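 active = fluorescence-ratio B-score plate-corrected deviation score at least 3 library SD below zero, with starting fluorescence score within 5 deviations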;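 note: channel opened by trigger with iodide after compound preincubation; score built on the fluorescence ratio of max minus min over baseline; more negative score means more quench and so TMEM16A activation or potentiation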
Target sequence (Q8BHY3 whole entry, looked up): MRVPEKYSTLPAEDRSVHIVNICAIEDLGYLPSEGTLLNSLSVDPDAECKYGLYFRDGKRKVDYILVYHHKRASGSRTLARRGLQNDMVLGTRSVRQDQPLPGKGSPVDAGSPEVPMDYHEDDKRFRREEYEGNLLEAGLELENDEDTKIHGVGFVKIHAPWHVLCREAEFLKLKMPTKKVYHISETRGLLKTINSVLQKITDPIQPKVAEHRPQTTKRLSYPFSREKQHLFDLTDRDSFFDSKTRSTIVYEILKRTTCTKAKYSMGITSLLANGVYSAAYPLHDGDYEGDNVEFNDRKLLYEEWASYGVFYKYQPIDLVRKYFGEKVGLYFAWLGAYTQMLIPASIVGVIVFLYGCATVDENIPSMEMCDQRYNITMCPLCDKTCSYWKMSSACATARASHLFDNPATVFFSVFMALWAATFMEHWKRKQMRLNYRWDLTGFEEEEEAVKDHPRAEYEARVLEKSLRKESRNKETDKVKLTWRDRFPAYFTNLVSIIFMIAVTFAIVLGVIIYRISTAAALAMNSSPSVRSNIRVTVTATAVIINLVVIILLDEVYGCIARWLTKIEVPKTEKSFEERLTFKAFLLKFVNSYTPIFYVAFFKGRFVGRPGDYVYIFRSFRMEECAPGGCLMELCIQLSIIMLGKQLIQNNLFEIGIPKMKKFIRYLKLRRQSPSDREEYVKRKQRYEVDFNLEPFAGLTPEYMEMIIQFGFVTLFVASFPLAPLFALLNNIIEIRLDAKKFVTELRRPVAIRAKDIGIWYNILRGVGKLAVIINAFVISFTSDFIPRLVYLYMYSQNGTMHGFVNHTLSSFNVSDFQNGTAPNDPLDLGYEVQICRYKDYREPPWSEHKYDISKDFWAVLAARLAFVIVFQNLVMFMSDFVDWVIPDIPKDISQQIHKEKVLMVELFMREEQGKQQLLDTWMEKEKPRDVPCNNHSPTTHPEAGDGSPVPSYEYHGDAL
CRFR2-BP antag = antagonists of CRF-BP/CRF-R2 complex, primary screen, cell-based, HEK293, calcium dye fluorescence, uHTS | inhibition, % at 11.8 µM | actives 0.59% (n = 350,000) | CRF-induced calcium fluorescence | AID 588475, 2011;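 active = inhibition of the ligand-induced calcium signal above about 50% at the single tested concentration, limit read from the data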
NR3A LBD binder = binders of NR3A ligand-binding domain, primary screen, biophysical, differential scanning fluorimetry, uHTS. Glutamate receptor ionotropic, NMDA 3A (GRIN3A) ligand-binding domain. NR3A LBD differential scanning fluorimetry, Tm shift; 0% = protein alone, 100% = glycine-bound protein. Tm shift relative to glycine control, % at 25 µM. actives 2.5% (n = 340,000);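 active = melting temperature shift of at least 10% of the positive control shift, at one fixed dose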
TMEM16A inh = TMEM16A chloride channel inhibitors, primary screen, cell-based, HTS. Anoctamin-1 (Mus musculus), Q8BHY3. HEK293 TMEM16A/YFP iodide influx fluorescence, ionomycin. normalized B-score (activity score, 25-100; higher = stronger inhibition) at 10 µM. actives 1.2% (n = 310,000);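 active = ratio plate-corrected score three or more library SD toward inhibition, starting fluorescence score within five deviations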;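 note: score derived from kinetic fluorescence span divided by baseline fluorescence per well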
MPTP block = mitochondrial permeability transition pore inhibitors, primary screen, biochemical, isolated mouse mitochondria, absorbance | Ca2+ swelling absorbance, 30 min | inhibition, % at 10 µM | actives 1.4% (n = 360,000) | AID 602449, 2012;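 active = inhibition of 50% or more, scaled per plate between neutral and stimulator controls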
Of the large screens only hits and unclear results are named; the others gave an inactive call. Shown are actives, neighbours in structure and some others; about 5.1% of the full set was active somewhere.

CCCC1(CCO)C(=O)NC(=S)NC1=O	none (no result: TMEM16A inh)
CCCCOc1nc2ccccc2c(=O)n1-c1ccccc1	NR3A LBD binder 13
CN(c1ccccc1)P(=O)(N1CC1)N1CC1	CRFR2-BP antag 54 (no result: TMEM16A inh)
CN[C@@H]1C[C@@H](c2ccc(Cl)c(Cl)c2)c2ccccc21	TMEM16A inh 25 (no result: CRFBP-R2 agonist, ANO1 activ, CRFR2-BP antag, NR3A LBD binder, MPTP block)
CCC1CN1P1(=O)OCC(C)([N+](=O)[O-])CO1 (stereo unspecified)	none (no result: TMEM16A inh)
CC(=NCCN1CCOCC1)c1c(O)n(Cc2ccccc2)c(=O)[nH]c1=O	none
CCOC(=O)[C@]12Cc3cc(C)ccc3[C@H]1N(Cc1ccccc1)C(=O)c1cc(F)c(F)cc12	none (no result: CRFBP-R2 agonist, ANO1 activ, CRFR2-BP antag, NR3A LBD binder, TMEM16A inh)
Clc1ccc(C[n+]2c(-c3ccccc3)cc(-c3ccccc3)cc2-c2ccccc2)cc1	TMEM16A inh 25
N#CC(C#N)=Cc1ccc(N2CCOCC2)cc1	none
CCN(CC)c1ccc(/C=C/[N+](=O)[O-])cc1	CRFBP-R2 agonist 251
CCOc1cc(/C=C2/C(=O)NC(=O)N(c3ccc(CC)cc3)C2=O)ccc1OC(=O)c1cccs1	NR3A LBD binder 74
CCOCCCn1c(N)c(C(=O)Nc2sc3c(c2C(=O)OC)CCCC3)c2nc3ccccc3nc21	NR3A LBD binder 17
CC(=O)N[C@@H]1CC[C@@]2(O)[C@H]3Cc4ccc(O)c5c4[C@@]2(CCN3CC2CC2)[C@@H]1O5	none (no result: TMEM16A inh)
O=C(O)COc1ccc(Cl)cc1Cl	none
Fc1ccc(C[n+]2c(-c3ccccc3)cc(-c3ccccc3)cc2-c2ccccc2)cc1	none (no result: ANO1 activ, MPTP block)
COC(=O)C1=C(c2ccc(OC)c(OC)c2)C[C@@H]2CC[C@H]1N2C(=O)NCC1CC1	none (no result: TMEM16A inh)
C=C(C=O)CC1CC(O)[C@]2(C)OC3CC4OC5C[C@]6(C)O[C@]7(C)CCC8OC9C[C@]%10(C)OC%11C(C)=CC(=O)OC%11CC%10OC9C[C@@H](C)C8OC7CC6O[C@]5(C)CC5OC5C4OC3CC2O1 (stereo partly specified)	ANO1 activ -8
Cc1cc(C(=O)Nc2ccc3c(c2)OCCO3)nn1C(C)(C)C	CRFR2-BP antag 82
S=C(c1ccc(Cl)cc1)N1CCOCC1	none
CCOC(=O)[C@]12Cc3cc(C)ccc3[C@H]1N(Cc1ccccc1)C(=O)c1ccccc12	NR3A LBD binder 12 (no result: TMEM16A inh)
COc1ccc(-n2c(-c3ccc(C)cc3)nc3ccccc3c2=O)cc1	ANO1 activ -4.9
CCOc1nc(NC(C)C)nc(N2CC3CC(C2)c2cccc(=O)n2C3)n1 (stereo unspecified)	none
CN(C)C(=O)Oc1ccc(-c2cn3cc(Cl)ccc3n2)cc1	NR3A LBD binder 13
CCOc1ccc(-c2cc(C)[n+](CCc3ccc(OC)c(OC)c3)c(-c3ccc(OCC)cc3)c2)cc1	TMEM16A inh 25
O=P1(N(CCCl)CCCl)NCCCO1 (stereo unspecified)	none
CC(=O)Nc1cc(C(=O)N2CCC3(CC2)OCCO3)ccc1S(=O)(=O)c1ccc(C)cc1	CRFR2-BP antag 98
Cc1cc(C=C(C#N)C#N)ccc1N1CCCC1	CRFBP-R2 agonist 76
CCN(CC)c1ccc(/C=C2/C(=O)NC(=O)N(Cc3ccco3)C2=O)cc1	NR3A LBD binder 24
Cn1c(O)c(/C=C2\N=c3ccccc3=C2CCNC(=S)NC2CC2)c(=O)n(C)c1=O	NR3A LBD binder 17
CCc1nc2ccc(Br)cc2c(=O)n1-c1ccccc1C(F)(F)F	none
CN(C)c1ccc(/C=C2/C(=O)NC(=O)N(Cc3ccco3)C2=O)cc1	none
CCC1([N+](=O)[O-])COP(=O)(NCc2cccnc2)OC1 (stereo unspecified)	NR3A LBD binder 13 (no result: TMEM16A inh)
CCOC(=O)[C@]12Cc3cc(OC)ccc3[C@H]1N(Cc1ccccc1)C(=O)c1cc(F)c(F)cc12	NR3A LBD binder 13 (no result: TMEM16A inh)
O=c1c2ccccc2nc(N2CCCC2)n1-c1ccc(Cl)cc1	CRFR2-BP antag 64
CCCCn1c(O)c(C=NCc2ccc3c(c2)OCO3)c(=O)[nH]c1=O	NR3A LBD binder 11
CCOC(=O)[C@]12Cc3cc(OC)ccc3[C@H]1N(Cc1ccccc1)C(=O)c1ccccc12	none (no result: TMEM16A inh)
NC(N)=N/N=C/c1cn(-c2ccccc2)nc1-c1cccs1	TMEM16A inh 100
Cc1ccc(-c2nc3ccccc3c(=O)n2-c2ccncc2)cc1	none
Cc1cc(-c2ccccc2)cc(-c2ccccc2)[n+]1CCc1ccccc1	TMEM16A inh 25
COC(=O)Nc1ccc(N=C(N)N[N+](=O)[O-])cc1	none
COc1nc2ccccc2c(=O)n1-c1ccc(Cl)cc1	none
CCOC(=O)c1c(/N=C/c2c(O)n(-c3cccc(C)c3)c(=O)[nH]c2=O)sc2c1CCCC2	NR3A LBD binder 24
CC1CN(c2ccccn2)C(C)CN1C(=O)C(O)(c1ccccc1)c1ccccc1 (stereo unspecified)	none (no result: TMEM16A inh)
N#CC1C(C#N)C2CCC1C1C2N1c1ccccc1 (stereo unspecified)	none (no result: TMEM16A inh)
COC(=O)C1=C(c2c(C)noc2C)C[C@@H]2CC[C@H]1N2C(=O)NCc1ccco1	none (no result: TMEM16A inh)
COC(=O)C(O)(c1ccc(NC(=S)NC(=O)c2ccc(Cl)cc2Cl)cc1)C(F)(F)F (stereo unspecified)	none
C[C@]12CC[C@H](O)CC1=CCC1C2CC[C@]2(C)C(=O)[C@H](Br)CC12 (stereo partly specified)	NR3A LBD binder 14 (no result: TMEM16A inh)
CCCCn1c(NS(=O)(=O)c2ccc(C)cc2)c(C(=O)OCC)c2nc3ccccc3nc21	NR3A LBD binder 13
O=C1NC(=S)NC(=O)C1Cc1ccccc1	NR3A LBD binder 13 (no result: TMEM16A inh)
COc1cc(/C=C2/C(=O)NC(=O)N(c3ccccc3)C2=O)ccc1O	none
C[n+]1c(-c2ccccc2)sc2ccccc21	none
CCOC(=O)c1c(NC(=O)c2c(N)n(CCCOC)c3nc4ccccc4nc23)sc2c1CCCC2	NR3A LBD binder 24
CCCCn1c(O)c(C(C)=NCc2ccc3c(c2)OCO3)c(=O)[nH]c1=O	none
c1ccc2c(c1)[IH]c1ccccc1-2	ANO1 activ -5.8 (no result: TMEM16A inh)
Cc1cc(Cc2c(O)[nH]c(=S)[nH]c2=O)ccc1OC(C)C	none
O=C(CCC(=O)N1CC2C[C@@H](C1)Cn1c2cccc1=O)NCCc1ccccc1F	none
C[C@](N)(CCP(=O)(O)O)C(=O)O	none
O=C(Cc1ccccc1F)N1CCN(CC(=O)N2CCCC2)CC1	none (no result: TMEM16A inh)

Assay outcomes: PubChem BioAssay, several laboratories
